Compound activity from PubChem BioAssay.
Shown are actives, neighbours in structure and some others; about 2.5% of the full set was active somewhere.
NPR1 activator: GC-A (human) enzyme activation; 0.14% of 370,000 active; P16066; activation, % at 10 µM; AID 1671463; HEK293 GC-A cells, cGMP TR-FRET, EC30 ANP; 0% at EC30 ANP, 100% saturating ANP; in the data active means activation above about 40%
Dyrk1A ADPGlo: blocks rat Dyrk1A kinase activity. Q63470. ADP-Glo luminescence, NFATc1 peptide. inhibition, % at 12.5 µM. 0.43% of 310,000 active. AID 504441; in the data active means inhibition above about 50%;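 further: plate controls were vehicle with enzyme for no effect and no enzyme for full effect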
HSF1 inhib: HSF1 inhibition; NIH3T3-HGL HSE-luciferase, MG132-induced, luminescence 8 h; hits give low values; activity change, negative = inhibition, % at 7.5 µM (by protocol); 0.77% of 300,000 active; AID 2098;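 active means more than half of replicate wells show activity change below -50%, luminescence cut by over half; inconclusive means some wells, but at most half, below -50%; inactive means no replicate well below -50%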;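 further: luciferase reports HSF-1 transcriptional activity via heat shock element; 0% = median of DMSO wells and -100% = zero luminescence signal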
GC-B act: GC-B (human) receptor activation. HEK293-GC-B cells, CNP EC30, cGMP TR-FRET; 0% at EC30 CNP, 100% saturating CNP. activation, % at 10 µM. 0.11% of 370,000 active;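 active means activation at 10 µM reaching about 35% in either raw or pattern-adjusted values, limit read from the data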
Target sequence (P20594 whole entry, looked up): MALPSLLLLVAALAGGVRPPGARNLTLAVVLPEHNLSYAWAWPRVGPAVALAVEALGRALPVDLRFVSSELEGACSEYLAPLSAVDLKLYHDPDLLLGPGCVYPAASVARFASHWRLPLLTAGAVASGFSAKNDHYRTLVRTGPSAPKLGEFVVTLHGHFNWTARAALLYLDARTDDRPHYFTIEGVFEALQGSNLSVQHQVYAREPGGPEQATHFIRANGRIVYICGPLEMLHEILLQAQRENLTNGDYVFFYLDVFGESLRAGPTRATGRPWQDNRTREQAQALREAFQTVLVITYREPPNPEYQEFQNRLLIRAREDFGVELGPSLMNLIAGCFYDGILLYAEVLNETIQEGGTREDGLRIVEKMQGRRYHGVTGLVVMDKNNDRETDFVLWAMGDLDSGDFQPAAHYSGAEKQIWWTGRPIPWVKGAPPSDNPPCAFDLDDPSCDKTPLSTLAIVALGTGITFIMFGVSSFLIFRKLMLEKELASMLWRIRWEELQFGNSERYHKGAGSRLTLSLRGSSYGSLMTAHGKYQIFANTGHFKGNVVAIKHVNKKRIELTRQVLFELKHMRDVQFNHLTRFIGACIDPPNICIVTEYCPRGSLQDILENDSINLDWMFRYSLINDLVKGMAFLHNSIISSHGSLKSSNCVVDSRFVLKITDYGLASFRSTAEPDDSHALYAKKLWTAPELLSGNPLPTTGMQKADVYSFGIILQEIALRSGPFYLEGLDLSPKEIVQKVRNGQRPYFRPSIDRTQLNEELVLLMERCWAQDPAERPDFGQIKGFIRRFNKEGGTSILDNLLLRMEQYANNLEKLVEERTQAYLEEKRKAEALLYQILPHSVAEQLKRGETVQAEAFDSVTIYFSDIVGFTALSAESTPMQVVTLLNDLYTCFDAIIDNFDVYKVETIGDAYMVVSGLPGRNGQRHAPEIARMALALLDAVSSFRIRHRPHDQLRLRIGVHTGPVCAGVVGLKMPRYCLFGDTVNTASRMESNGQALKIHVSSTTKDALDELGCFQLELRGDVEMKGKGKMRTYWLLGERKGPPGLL
HSF-1 act: increases HSF-1 driven luciferase reporter signal; NIH3T3-HGL HSF-1 luciferase reporter, MG132, 8 h; 100% = twice DMSO control signal; activation, % at 9 µM; 1.7% of 300,000 active;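 active means mean replicate activation of at least 50% with a set share of replicates each reaching 50%; inconclusive means only one of those two conditions met; inactive means mean below 50% and too few replicates reaching it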;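 further: 0% = median of the neutral control wells and 100% = twice that signal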
aDG glyco up: alpha-DG glycosylation activation; Pro5-aDG cells, alpha-DG glycosylation AlphaScreen (IIH6); 0% Pro5, 100% B10-LARGE cell signal; activation, % at 10 µM; 0.22% of 360,000 active; AID 624168;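 active means activation of at least 8% versus controls, or a plate z-score of at least 8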;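 further: Pro5 are CHO cells carrying HIG-tagged alpha-DG that lacks glycosylation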
Starred values were filed as active, the others as inactive; ? = inconclusive; / = no result shown.

SMILES | NPR1 activator | Dyrk1A ADPGlo | HSF1 inhib | GC-B act | HSF-1 act | aDG glyco up
CCc1cccc(NC(=O)COC(=O)c2c(C)nn(-c3ccccc3)c2C)c1 | -1.0 | / | / | -3.2 | / | 0.0
Cc1ccc(C#N)c(SCc2ccccc2F)n1 | 7.5 | / | 11.8 | 8.7 | 36.3 | -0.1
COc1cccc2cc(C(=O)NCc3ccco3)c(=Nc3ccc(C(=O)O)cc3)oc12 | -4.5 | -0.2 | -63.2* | -7.0 | -69.3 | 0.1
CC(CCC(=O)O)C1CCC2C3CCC4C[C@H](O)CCC4(C)C3CC(=O)C12C (stereo partly specified) | 0.6 | 7.0 | 1.9 | 4.1 | -12.3 | -0.1
O=C(Cc1ccc(Cl)cc1)Nc1ccc(N2CCN(C(=O)c3ccco3)CC2)cc1 | -2.4 | -0.4 | 40.7 | 1.7 | 80.2* | 0.1
CCCNc1nc2c(c(=O)n(C)c(=O)n2C)n1Cc1ccc(F)cc1 | 32.5 | 9.2 | -3.6 | 40.6* | 10.2 | 0.4
Cn1c(SCC(=O)NCC2CCCO2)ncc(C(=O)Nc2ccc(F)cc2)c1=O (stereo unspecified) | 32.6 | 22.7 | 69.5 | -4.4 | 67.2* | 0.8
COc1cccc(Nc2nc(-c3cccc(N4C(=O)c5ccccc5C4=O)c3)cs2)c1 | -0.3 | 1.7 | -10.3 | -3.2 | -22.4 | 0.1
O=C1c2ccccc2C(=O)N1CCOc1ccccc1Br | -0.8 | / | 44.4 | 0.7 | 98.6* | -0.1
C[C@@H]1CN(C(=O)c2nc3ccc(Cl)cn3c2CNCC[C@@H]2C[C@@H]3C=C[C@H]2C3)C[C@H](C)O1 | -2.5 | 8.3 | -0.2 | -3.2 | -8.2 | 0.5
CC(=O)Nc1ccc(N(CC(=O)NCC2CCCO2)C(=O)CCC(=O)Nc2cc(C)on2)cc1 (stereo unspecified) | 0.4 | 1.8 | -3.9 | 1.3 | -7.8 | 0.1
Cc1nc(N2CCN(S(=O)(=O)c3ccc(Br)cc3)CC2)c2c(C)c(C)sc2n1 | 2.0 | / | 10.1 | -6.2 | 2.4 | 0.2
CCc1ccc(NC(=O)CSc2nc3n[nH]c(C)c3c(=N)n2-c2cccc(OC)c2)cc1 | -8.2 | 1.5 | 40.0 | -8.1 | 68.6* | 1.4
CC(C)c1ccc(NC(=S)Nc2cccc3ccccc23)cc1 | 2.1 | -0.7 | -68.4* | -0.9 | -72.0 | 0.1
CCOC(=O)Cc1csc(NC(=O)c2c(O)c3ccccc3n(CC(C)C)c2=O)n1 | 1.6 | 5.6 | 14.3 | 3.0 | 55.9* | -0.1
CCOc1ccccc1C(=O)NCC(=O)Nc1ccc2c(c1)OCO2 | 1.2 | -5.0 | / | 9.7 | / | -0.1
CC(C)(C)NC(=O)CSc1ncnc2c1nnn2Cc1ccccc1Cl | 0.7 | / | 86.1 | 4.7 | 112.3* | 0.2
CC(CCC(=O)O)C1CC[C@H]2C3CCC4CC(=O)CCC4(C)[C@H]3CC(=O)C12C (stereo partly specified) | 2.1 | 1.8 | 13.5 | -6.2 | 57.8* | 0.1
COc1ccc(CNC(=O)c2c(C)nc3ccccn23)cc1 | 0.8 | 0.9 | 1.2 | 0.3 | 5.2 | 1.3
O=C1c2ccccc2C(=O)c2[nH]c(=O)[nH]c21 | -2.1 | 18.7 | 29.6 | -4.8 | 41.5 | 1.4
COc1ccc(S(=O)(=O)Nc2ccccc2C(=O)NCc2ccco2)cc1Br | 4.1 | 1.1 | 2.0 | -3.0 | 16.0 | 0.1
CCc1ccc(/C=N/NC(=O)c2c[nH]c3ccccc23)s1 | 0.3 | -6.3 | 25.2 | 4.1 | 57.8* | -0.1
O=C(Nc1nc2cc3c(cc2s1)OCCO3)c1cccs1 | 1.7 | 1.3 | -19.5 | -7.5 | -10.8 | 0.8
CCOC(=O)/C(=C/c1ccc(OC(=O)c2ccncc2)cc1)C(C)=O | 8.3 | 0.4 | 16.4 | 2.1 | 14.4 | 0.1
CCN(Cc1ccccc1)c1ccc(/C=C(\C#N)c2ccccn2)cc1 | -3.8 | 3.5 | 53.0 | -4.3 | 102.6* | -0.1
SMILES | NPR1 activator | Dyrk1A ADPGlo | HSF1 inhib | GC-B act | HSF-1 act | aDG glyco up
Cc1ccc(S(=O)(=O)CCC(=O)OCC(=O)c2c(C)[nH]c3ccccc23)cc1 | -1.4 | -8.3 | -8.4 | -2.0 | -1.4 | /
C=CCCC1CN(Cc2ccco2)S(=O)(=O)c2c(F)cccc2O1 (stereo unspecified) | -2.4 | -11.4 | / | 4.0 | / | 0.0
O=C(Nc1cccc(-c2ccc(N3CCCCC3)nn2)c1)C(F)(F)F | -1.7 | -3.3 | ? | 6.3 | -53.6 | -0.2
CC(/C=N/NC(=O)Cn1cnc2ccccc21)=C\c1ccccc1 | -2.0 | -71.7 | -65.8* | -5.0 | -75.2 | 2.4
CS(=O)(=O)N(CCc1ccccc1)CC(=O)NCc1ccc2c(c1)OCO2 | -4.2 | -2.7 | -3.9 | -1.1 | 4.1 | 0.8
C/C(CC(=O)Nc1cccc2c1CCCC2)=N\NC(=O)Cc1ccccc1 | -2.1 | -8.9 | 26.0 | 1.0 | 29.2 | 0.0
O=C1c2ccccc2C(=O)N1CCn1ccnc1 | -0.8 | -3.5 | -3.2 | -0.1 | -3.7 | 0.1
CC(C)(C)c1cccc(/C=N/O)c1O | 1.8 | -6.4 | 21.4 | 2.2 | 65.6* | -0.2
Cc1ccc(-c2nn(-c3ccccc3)cc2CN(C)C(=O)CCC(=O)O)cc1C | -1.6 | -8.2 | -55.3* | -7.2 | -59.8 | 0.2
Cc1ccc2nc(-c3cccc(Cl)c3)c(Cc3cccc(F)c3)n2c1 | 7.2 | / | / | 18.9 | / | 0.3
COC(=O)c1ccc(CNC(=O)COC(=O)/C=C/c2ccc(OC)c(OC)c2)cc1 | -3.6 | / | / | -7.7 | / | 0.1
Cc1ccc2cccc(NC(=S)NC(=O)c3ccccc3)c2n1 | -1.5 | -5.5 | -4.0 | -7.5 | 4.8 | 0.3
COc1cccc(N2CCN(C(=O)Nc3ccccc3Cl)CC2)c1 | 3.2 | 0.5 | 0.1 | 8.2 | 18.2 | 0.0
CCC1(C)Cc2c(sc(NC(=S)NC(=O)c3ccccc3)c2C#N)CO1 (stereo unspecified) | 2.4 | -1.2 | 7.1 | -1.2 | 8.2 | 0.2
Oc1ccccc1/C=N/Nc1nc2ccccc2o1 | -4.5 | 0.6 | 27.3 | -16.0 | 48.3 | 0.0
O=S(=O)(Nc1ccc2c(c1)OCO2)c1cccs1 | 4.6 | 0.1 | -0.1 | 4.7 | -3.2 | -0.2
CCOC(=O)C1(Cc2cccc(OC)c2)CCN(Cc2cnc(SC)nc2)CC1 | -1.4 | 2.7 | 4.2 | 3.3 | 10.1 | 0.1
CC(=O)Nc1cccc(NC(=O)CSc2ncc(C(=O)Nc3ccccc3)c(=O)n2C)c1 | 19.9 | -2.0 | 177.0 | -6.7 | 205.6* | 0.4
COc1ccc(-c2ccc(=O)n(Cc3c(F)cccc3Cl)n2)cc1 | 1.7 | 5.3 | 3.7 | -2.7 | 4.5 | 0.2
O=C(CNc1cccc2ccccc12)N/N=C/c1ccc([N+](=O)[O-])cc1 | -0.6 | -3.1 | 31.3 | -1.0 | 77.3* | 0.5
O=C(COC(=O)c1cnc(Cl)c(Cl)c1)c1ccc(F)cc1 | 52.5* | / | / | -2.0 | / | 0.2
COCc1cc(=O)[nH]c(Nc2nc3ccc(C)cc3o2)n1 | -35.6 | 9.8 | 171.1 | -45.0 | 209.6* | 1.6
O=c1c2ccccc2nnn1CSc1ccc2c(c1)OCCO2 | -3.5 | 36.9 | 49.4 | 1.1 | 76.3* | -0.3
Cc1cccc(OCC(=O)N/N=C/C=C/c2ccco2)c1 | -2.4 | 0.1 | 21.2 | 5.8 | 17.3 | -0.3
O=C(Nc1ccc(Nc2ccccc2)cc1)c1cccc(F)c1 | -3.8 | -1.3 | 41.1 | -3.3 | 66.9* | 0.5
COc1ccc(-c2cc3ccc(O)cc3oc2=O)cc1 | 14.8 | 1.1 | 25.8 | -7.7 | 51.1* | -0.5
CCOC(=O)Cn1c(=O)oc2cc(S(=O)(=O)NCCC(C)C)ccc21 | -6.8 | 0.8 | -69.9* | 1.2 | -75.1 | -0.1
